High-throughput results: PubChem BioAssay, Pan Lab, Icahn School of Medicine at Mount Sinai
RBX1-CUL1 inh – inhibitors of human ROC1-CUL1 ubiquitin ligase activity. E3 ubiquitin-protein ligase RBX1 (Homo sapiens) + Cullin-1 (Homo sapiens), P62877+Q13616. in vitro K48 di-Ub FRET, acceptor:donor ratio, 45 min. inhibition, % at 10 µM. 140,000 tested, 0.6% active; in the data active = inhibition above about 25%
Target sequence (P62877 whole entry, looked up): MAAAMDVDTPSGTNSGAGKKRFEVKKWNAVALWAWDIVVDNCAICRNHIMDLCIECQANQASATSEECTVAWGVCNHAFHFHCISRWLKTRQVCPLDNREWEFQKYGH
Target sequence (Q13616 whole entry, looked up): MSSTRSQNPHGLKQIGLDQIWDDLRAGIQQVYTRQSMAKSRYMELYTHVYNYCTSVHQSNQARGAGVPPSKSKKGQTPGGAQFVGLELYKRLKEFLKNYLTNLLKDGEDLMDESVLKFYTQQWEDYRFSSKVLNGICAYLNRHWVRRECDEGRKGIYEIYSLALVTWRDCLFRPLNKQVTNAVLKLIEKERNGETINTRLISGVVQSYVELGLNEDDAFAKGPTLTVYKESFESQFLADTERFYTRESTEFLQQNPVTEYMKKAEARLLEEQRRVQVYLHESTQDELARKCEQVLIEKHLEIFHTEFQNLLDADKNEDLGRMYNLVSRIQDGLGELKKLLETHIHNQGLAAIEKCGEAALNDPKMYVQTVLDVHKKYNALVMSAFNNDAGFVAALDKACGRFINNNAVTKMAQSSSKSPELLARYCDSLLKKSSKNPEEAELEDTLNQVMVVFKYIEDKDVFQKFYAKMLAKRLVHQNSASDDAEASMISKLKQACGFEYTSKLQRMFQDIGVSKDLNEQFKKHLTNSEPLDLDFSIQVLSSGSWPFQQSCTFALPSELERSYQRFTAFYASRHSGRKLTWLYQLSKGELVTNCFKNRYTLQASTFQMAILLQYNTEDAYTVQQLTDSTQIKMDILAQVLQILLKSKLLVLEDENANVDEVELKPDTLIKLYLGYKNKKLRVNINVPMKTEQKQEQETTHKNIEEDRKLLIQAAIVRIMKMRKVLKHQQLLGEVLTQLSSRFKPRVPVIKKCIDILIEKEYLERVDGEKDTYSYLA
* marks the source's active call; other numbers are inactive results. The full list was thinned out, with hits kept by preference.

SMILES	RBX1-CUL1 inh
COC(=O)C(=O)C(C(=O)OC)C(C(=O)OC)C(=Nc1ccc(OC)cc1)C(=O)OC (stereo not given)	1
COCCn1c(CN2CCCO2)cnc1S(=O)(=O)CC1CCCCC1	-3
Cc1ccc(C)c(/C=C2\C(=O)ON=C2c2ccccc2)c1	-1
COC(=O)c1c(S(=O)(=O)NCc2ccccc2Cl)sc2c1CCN(C(=O)/C=C/C(C)C)C2	0
COC(=O)c1c(-c2ccc(Cl)c(Cl)c2)csc1NC(=O)COc1ccc([N+](=O)[O-])cc1	-4
CCSc1nnc(NC(=O)C(C)C)s1	0
N#CC1C(=N)Oc2n[nH]c(-c3ccccc3)c2C1c1ccccc1Cl (stereo not given)	13
O=C1C=C(c2ccccc2)OC(=O)C1	1
O=C1NN(c2ccc(Br)cc2)C(=O)/C1=C\c1ccccc1OCc1ccccc1	23
CC(=O)OCC(=O)[C@@]1(OC(C)=O)CCC2C3CCC4=CC(=O)C=CC4(C)C3C(=O)CC21C (stereo not given in full)	-3
CCOC(=O)c1cccc(NC(=O)Cc2cccs2)c1	4
Cc1ccc(N2C(=O)NC(=O)C(C=Nc3ccc(S(=O)(=O)CCO)cc3)C2=O)cc1 (stereo not given)	-3
CCOc1cc(/C=C2\SC(=Nc3cccc(C(=O)O)c3)NC2=O)c(Br)cc1OCC(=O)Nc1ccc(C)cc1	97*
CNc1ncc(-c2nc(-c3c(C)ncc4c3CCN(CC3CC3)C4)no2)cn1	2
O=C(O)c1ccc(-c2ccc(/C=C3\SC(=O)N(Cc4ccc(F)cc4)C3=O)o2)cc1Cl	92*
CC1=NN(c2ccc(S(N)(=O)=O)cc2)C(=O)/C1=C\c1ccc(N(C)C)cc1	7
O=C(Nc1cc(F)cc(F)c1)C1CCN(C(=O)c2ccccc2)CC1	-12
COCCn1c(C)cn2c3c(=O)n(CC(C)C)c(=O)n(C)c3nc12	6
Cc1cc(C(=O)CSc2nnnn2-c2ccccc2)c(C)n1-c1ccc(Cl)cc1	-2
CCOC(=O)c1c(C(=O)OCC)c(C)n(-c2ccccc2C(=O)O)c1C	36*
CCOC(=O)c1c(-c2ccc(F)cc2)csc1NC(=O)CSc1nc2ccccc2c(=O)n1-c1ccccc1	4
O=C(Nc1ccc(-c2cccc(F)c2)cc1)C1CCCN(CC2CC2)C1 (stereo not given)	1
O=C1NN(c2ccc(Cl)cc2)C(=O)/C1=C/c1ccc(O)cc1	2
Cn1c(SCC(=O)Nc2ccc3nc(SCC(=O)Nc4ccccc4Cl)sc3c2)nc2sc3c(c2c1=O)CCCC3	5
COCC(=O)N1CCCC(C(=O)c2ccc(C(C)(C)C)cc2)C1 (stereo not given)	5
SMILES	RBX1-CUL1 inh
CCN=C1CC=CC=C(C(=O)/C=C/c2ncccc2C)C1=O	36*
O=C(O)c1ccc(N2C(=O)/C(=C/c3ccc4c(c3)OCO4)SC2=S)cc1	26*
Cc1cc(-c2n[nH]c3c2CN(S(=O)(=O)c2ccsc2)CC3)c(C)o1	1
CC1C2=C(CCCC2=O)OC(=N)C1C#N (stereo not given)	0
O=C1C(=O)C(C(=O)/C=C/c2cccc(Cl)c2)C=C(Br)C=C1Br (stereo not given)	87*
Cc1sc2nc(SCC(=O)c3ccc(O)c(O)c3)[nH]c(=O)c2c1C	67*
CCOc1ccc2nc(N3CCCC(C(=O)NCCc4cnccn4)C3)nc(C)c2c1 (stereo not given)	7
CC1C(=NC(NC(=O)c2ccccc2)C(Cl)(Cl)Cl)C(=O)N(c2ccccc2)N1C (stereo not given)	9
COC(=O)COc1ccc2c(=O)c(Oc3ccccc3)c(C)oc2c1	-6
Cc1ccc(NS(=O)(=O)c2cccc(S(=O)(=O)c3ccc(Cl)c(Cl)c3)c2)c(C)c1	2
CC1=NC(=O)NC(=O)C1S(=O)(=O)Nc1cccc(Cl)c1C (stereo not given)	-12
O=C(Nc1ccc2scnc2c1)c1ccc(C2CCCN2)s1 (stereo not given)	99*
CCOC(=O)c1c(C)n(-c2ccccc2)c(C)nc1=S	11
CCOC(=O)Cn1cc(/C=C2\C(=O)NC(=O)N(Cc3ccccc3)C2=O)c2ccccc21	1
COCCN1C(=O)/C(=C/c2ccc(-c3ccc(C(=O)O)c(Cl)c3)o2)SC1=Nc1ccccc1	2
CCOC(=O)C1=C(C)N=c2s/c(=C\c3ccc(O)cc3)c(=O)n2C1c1ccc(F)cc1 (stereo not given)	7
O=C(Nc1cc(C(F)(F)F)ccc1N1CCOCC1)Nc1cccc2ccccc12	-5
Cc1ccc(NC(=O)c2c(N)sc3c2CCCCC3)c(C)c1	65*
O=C1C2=C/C(=C\N3CCCCC3)C(=O)N2c2ccccc21	75*
Cn1c(Sc2ccccn2)cc(=O)n(C)c1=O	0
O=S1(=O)NC(c2ccccc2)C2CCCCC21 (stereo not given)	0
COc1cccc(NC(=O)CCC2CCN(C(=O)CCN3CCOCC3)CC2)c1	-3
O=C1CC(=O)c2sc3nc(-c4cccs4)cc(-c4ccc(F)cc4)c3c2N1	26*
N/C(=N\OCc1ccc(Cl)cc1Cl)c1ccccc1	-2
Cc1ccc(C)n1-c1ccc(C(N)=O)cc1	2
SMILES	RBX1-CUL1 inh
CN=C1CC=CC=C(C(=O)/C=C/c2cccc(C#N)c2)C1=O	49*
Nc1cc2nsnc2cc1Br	96*
Cc1ccccc1-n1c(-c2ccc(Cl)cc2Cl)n[nH]c1=S	2
COc1ccc2ccc(=O)oc2c1OCC(O)CNC(C)(C)C (stereo not given)	3
Cc1ccc(NC(=O)/C=C/c2ccc(C)o2)c(C)c1	0
COc1cc(/C=C2/C(=O)NN(c3ccc(C)c(C)c3)C2=O)ccc1OCC(=O)N1CCOCC1	0
COc1ccc(-c2nn(C)c(C(F)(F)F)c2-c2csc(C)n2)c(O)c1	2
COC(=O)c1cccc(-c2ccc(/C=C3/C(=O)NN(c4cccc(Cl)c4)C3=O)o2)c1	11
O=C(CCCCCN1C(=O)c2ccccc2C1=O)Nc1nncs1	4
COC(=O)c1c(C)sc(-c2c(-c3ccc4c(c3)OCCO4)[nH]c3[nH]c(=O)[nH]c(=O)c23)c1O	8
Cc1ccccc1NC(=O)CN1C(=O)S/C(=C\c2ccc(-c3cc(C(=O)O)ccc3Cl)o2)C1=O	28*
Cc1cc(/C=C2/SC(=O)N(CC(=O)Nc3ccccc3F)C2=O)c(C)n1C	5
O=c1/c(=C\c2ccco2)sc2n1C(c1cccs1)C1=C(N=2)c2ccccc2CC1 (stereo not given)	28*
CC(C)N1C(=O)C(C(=O)C(C)(C)C)=C(C(C)(C)C)OC12OC(C(C)(C)C)=C(C(=O)C(C)(C)C)C(=O)N2C(C)C	5
CCCCOc1ccc(C(=O)C2C(=O)C(=O)N(CCOC)C2c2ccc(CC)cc2)cc1C (stereo not given)	41*
c1ccc(Sc2ccc(-c3ccccc3)nn2)cc1	3
O=C(/C=C/c1cccs1)c1ccc2c(c1)OCCO2	1
C=CCOC(=O)c1cc(-c2ccc(/C=C3/C(=O)NN(c4ccc(F)c(Cl)c4)C3=O)o2)ccc1Cl	1
Cc1nnc2sc(C3COc4ccccc4O3)nn12 (stereo not given)	7
OC1CCN([C@@H]2CCN(CCCC3CCCC3)C[C@H]2O)CC1	6
O=C1C(=Nc2ccc(F)cc2)C(N2CCCCC2)C(=O)c2ccccc21 (stereo not given)	50*
Cc1ccc(-c2ccccc2)n1-c1ccc(C(=O)O)cc1	3
CC(=O)Oc1cccc(/C=C2/C(=O)NN(c3cccc(Cl)c3)C2=O)c1	26*
O=C(Nc1ccc2nc(SCC(=O)N3CCOCC3)sc2c1)c1cccc(Br)c1	27*
CC1=NOC(=O)/C1=C\c1ccc(N(C)C)cc1	1
N=C1CC(=O)NC(SCC(=O)O)=N1	9
CN(C)CC(C)(O)c1ccc2c(c1)CN(C(=O)CCc1nc3ccc(F)cc3[nH]1)CCO2 (stereo not given)	-10
Cc1cccc(OCC(=O)NC(C)C(=O)N/N=C/c2ccc(OCc3c(C)cc(C)cc3C)cc2)c1 (stereo not given)	12
